8 molecules from PubChem BioAssay (EPA / NIEHS) can be followed below.

Experiment [1] can be described thus: ATG_M_61_CIS: Attagene CIS-FACTORIAL HepG2 Assay for M61 Transcription Factor (Internal Marker) (AID 2282937). The following applies: HepG2 Attagene CIS-FACTORIAL M61 internal marker reporter; actives raise or lower the signal. In short, it runs like this: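 Endogenous transcription factor activity in HepG2 is read through transiently transfected cis-element reporter units. After 24 h dosing, RNA undergoes reverse transcription, PCR and primer extension with 6-FAM before capillary electrophoresis; DMSO-referenced bidirectional fit.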

Experiment [2] can be described thus: ATG_EGR_CIS: Attagene CIS-FACTORIAL HepG2 Assay for human Early Growth Response 1 (EGR1) (AID 2282938). The following applies: HepG2 Attagene CIS-FACTORIAL EGR reporter mRNA; actives raise or lower the signal. In outline: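 Activity is taken as induction or loss of reporter mRNA versus DMSO, fitted bidirectionally. Transcripts from cis-regulated reporter units in transiently transfected HepG2 were measured after 24 h by RT-PCR with capillary electrophoresis.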

The nature of experiment [3]: ATG_M_19_CIS: Attagene CIS-FACTORIAL HepG2 Assay for M19 Transcription Factor (Internal Marker) (AID 2282939). The following applies: HepG2 Attagene CIS-FACTORIAL M19 internal marker reporter; actives raise or lower the signal. In outline: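 Signals come from fluorescence of labelled reporter-specific PCR fragments resolved by capillary electrophoresis, following 24 h treatment of HepG2 cells transfected with cis-promoter reporter units; activity was fitted in both directions relative to DMSO.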

Experiment [4] is described as follows: ATG_Ets_CIS: Attagene CIS-FACTORIAL HepG2 Assay for human Erythroblast Transformation Specific (ETS) (AID 2282941). As to conditions: HepG2 ETS cis-reporter transcription, actives raise or lower the signal. In outline:
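HepG2 cells transiently transfected with cis-promoter reporter transcription units were dosed for 24 h; reporter mRNA was measured by RT-PCR, 6-FAM primer extension, HpaI digestion and capillary electrophoresis, with bidirectional fitting against DMSO baseline.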

Experiment [5] concerns the target Hepatocyte nuclear factor 3-beta (Homo sapiens) (UniProt Q9Y261). Kind of experiment: ATG_FoxA2_CIS: Attagene CIS-FACTORIAL HepG2 Assay for human Forkhead box A2 (FOXA2) (AID 2282942). As to conditions: HepG2 cis-reporter transcription factor activity, 24 h; actives raise or lower the signal. In short, it runs like this: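 Reporter transcript induction is measured by fluorescence after capillary electrophoresis of RT-PCR products from HepG2 cells exposed 24 h. Cis-regulated reporter units report endogenous factor activity; curves fitted both directions against DMSO.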

The nature of experiment [6]: ATG_FoxO_CIS: Attagene CIS-FACTORIAL HepG2 Assay for human Forkhead box O (FoxO) (AID 2282943). The following applies: HepG2 Attagene cis-reporter, FoxO element, mRNA; actives raise or lower the signal. In outline:
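Values reflect reporter mRNA induction or loss in HepG2 cells 24 h post-dosing, fitted bidirectionally with DMSO as negative control and baseline. Detection used RT-PCR and fluorescence capillary electrophoresis.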

Experiment [7] can be described thus: ATG_GATA_CIS: Attagene CIS-FACTORIAL HepG2 Assay for human GATA Binding Protein (AID 2282944). The following applies: HepG2 GATA cis-element reporter, Attagene multiplex mRNA; actives raise or lower the signal. In outline:
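After transfecting HepG2 cells with multiple cis-regulated reporter units, chemicals are dosed for 24 h; isolated RNA undergoes RT-PCR and fluorescent labeling before capillary electrophoresis, with activity expressed against DMSO.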

Experiment [8] can be described thus: ATG_GLI_CIS: Attagene CIS-FACTORIAL HepG2 Assay for human Zinc Finger Protein GLI1 (AID 2282945). As to conditions: HepG2, Attagene cis-factorial reporter mRNA, GLI element; actives raise or lower the signal. In short, it runs like this: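 HepG2 cells transiently transfected with cis-promoter multiplexed reporter units report endogenous transcription factor activity. After 24 h chemical exposure, reporter mRNA was quantified by RT-PCR, 6-FAM labelling, HpaI digestion and capillary electrophoresis, with bidirectional fitting against DMSO.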

The nature of experiment [9]: ATG_GRE_CIS: Attagene CIS-FACTORIAL HepG2 Assay for human Glucocorticoid Response Elements (GRE) (AID 2282947). The following applies: HepG2 GRE cis-reporter, Attagene multiplex mRNA; actives raise or lower the signal. In short, it runs like this: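 Following 24 h chemical exposure of transiently transfected HepG2 cells, total RNA was reverse-transcribed and reporter cDNA amplified, fluorescently labelled and sized by capillary electrophoresis. Signal gain or loss was fitted relative to DMSO vehicle.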

The nature of experiment [10]: ATG_M_32_CIS: Attagene CIS-FACTORIAL HepG2 Assay for M32 Transcription Factor (Internal Marker) (AID 2282949).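 Note: background control marker of the multiplexed CIS panel rather than a real target.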 As to conditions: HepG2 Attagene cis-factorial M32 reporter, mRNA; actives raise or lower the signal. In short, it runs like this: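 Fluorescent capillary electrophoresis peaks of HpaI-digested, FAM-labelled RT-PCR reporter products give the signal. Source: transiently transfected human liver HepG2 cells, 24 h after chemical dosing; bidirectional fitting against DMSO.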

Experiment [11] in a line: ATG_M_06_CIS: Attagene CIS-FACTORIAL HepG2 Assay for M06 Transcription Factor (Internal Marker) (AID 2282950). The following applies: HepG2 Attagene CIS-FACTORIAL M06 internal marker reporter; actives raise or lower the signal. In outline: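 HepG2 liver cells, 24 h exposure. Reporter transcripts from transfected cis-element constructs quantified by RT-PCR/capillary electrophoresis fluorescence. Bidirectional curve fit against DMSO.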

Experiment [12] has as its target Hypoxia-inducible factor 1-alpha (Homo sapiens) (UniProt Q16665). Kind of experiment: ATG_HIF1a_CIS: Attagene CIS-FACTORIAL HepG2 Assay for human Hypoxia Inducible Factor 1 (HIF1A) (AID 2282951). As to conditions: HepG2 Attagene cis-factorial HIF1a reporter transcription; actives raise or lower the signal. In short, it runs like this: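 Fluorescence intensity of capillary-separated, 6-FAM-labelled reporter amplicons gives mRNA induction in HepG2 cells carrying transfected cis-promoter reporter units; cells exposed 24 h, responses fitted up or down from DMSO.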

Experiment [13] has as its target Hepatocyte nuclear factor 6 (Homo sapiens) (UniProt Q9UBC0). Kind of experiment: ATG_HNF6_CIS: Attagene CIS-FACTORIAL HepG2 Assay for human Hepatocyte Nuclear Factor 6 (HNF6) (AID 2282952). As to conditions: HepG2 Attagene cis-factorial HNF6 reporter transcription; actives raise or lower the signal. In short, it runs like this: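 HepG2 cells transiently transfected with cis-element-driven multiple reporter transcription units, dosed 24 h; reporter mRNA quantified by RT-PCR, FAM primer extension, HpaI digestion and capillary electrophoresis; bidirectional fit versus DMSO baseline.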

The target of experiment [14] is Heat shock factor protein 1 (Homo sapiens) (UniProt Q00613). Kind of experiment: ATG_HSE_CIS: Attagene CIS-FACTORIAL HepG2 Assay for human Heat Shock Transcription Factor 1 (HSE) (AID 2282953). The following applies: HepG2 HSE cis-reporter, Attagene RNA transcription; actives raise or lower the signal. In outline:
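Endogenous transcription factor activity captured via cis-promoter reporter units transfected into HepG2; treatment lasted 24 h. Fluorescence intensity of reporter fragments analysed with bidirectional curve fitting, DMSO baseline.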

A short description of experiment [15]: ATG_MRE_CIS: Attagene CIS-FACTORIAL HepG2 Assay for human Metal Responsive Element (MRE) (AID 2282954). The following applies: HepG2 MRE cis-reporter transcription, Attagene multiplex; actives raise or lower the signal. In outline: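 Step one: transfect HepG2 with cis-regulated reporter units. Step two: dose 24 h. Step three: isolate RNA, RT-PCR, 6-FAM label, HpaI digest, capillary electrophoresis. Fit bidirectionally to DMSO.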

Experiment [16] addresses Paired box protein Pax-6 (Homo sapiens) (UniProt P26367). Kind of experiment: ATG_Pax6_CIS: Attagene CIS-FACTORIAL HepG2 Assay for human Paired Box 6 (PAX6) (AID 2282956). The following applies: HepG2 CIS-FACTORIAL PAX6 reporter transcription, RNA readout; actives raise or lower the signal. In short, it runs like this:
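HepG2 cells transiently transfected with multiplexed cis-promoter reporter units (endogenous TF activity) were dosed for 24 h. Reporter mRNA was quantified by RT-PCR, 6-FAM labeling, HpaI digestion and capillary electrophoresis; bidirectional fitting versus DMSO baseline.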

Experiment [17] can be described thus: ATG_ISRE_CIS: Attagene CIS-FACTORIAL HepG2 Assay for human Interferon Regulatory Factor 1 (IRF1) binding to an Interferon-Stimulated Response Element (ISRE) (AID 2282948). As to conditions: HepG2 ISRE cis-reporter (Attagene), mRNA transcription readout; actives raise or lower the signal. In short, it runs like this: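 HepG2 cells transiently transfected with multiplexed cis-promoter reporter units; after 24 h compound exposure, reporter mRNA quantified by RT-PCR, FAM labelling, HpaI digestion and capillary electrophoresis. Bidirectional fit versus DMSO baseline.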

Experiment [18] can be described thus: ATG_PBREM_CIS: Attagene CIS-FACTORIAL HepG2 Assay for human Phenobarbital-responsive Enhancer Module (PBREM) (AID 2282955). The following applies: HepG2 PBREM cis-reporter, Attagene multiplexed transcription; actives raise or lower the signal. In short, it runs like this:
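Cells were transfected with cis-element reporter units and treated for 24 h, after which RNA was extracted and reporter transcripts measured by RT-PCR and capillary electrophoresis.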

Experiment [19] deals with Bile acid receptor (Homo sapiens) (UniProt Q96RI1). Kind of experiment: ATG_IR1_CIS: Attagene CIS-FACTORIAL HepG2 Assay for human Nuclear Receptor Subfamily 1 Group H Member 4 (NR1H4), IR1 submotif (AID 2282946). The following applies: IR1 reporter transcription, actives raise or lower the signal. In short, it runs like this:
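Transient MRTU transfection, HepG2; 24 h dosing; RNA → RT-PCR → 6-FAM primer extension → HpaI digest → capillary electrophoresis fluorescence. Gain/loss of signal fitted relative to DMSO.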

SMILES strings stand for the structures. A structure can be active in one record and inactive in another. Active and inactive are the calls of the source. Rule for the calls: active = hit-call score of the fitted dose curve at least 0.9, where 1 is the maximum; inactive = score below 0.9.

Sequence of Heat shock factor protein 1 (Homo sapiens) (Q00613 whole entry, looked up, the tested form may be a part): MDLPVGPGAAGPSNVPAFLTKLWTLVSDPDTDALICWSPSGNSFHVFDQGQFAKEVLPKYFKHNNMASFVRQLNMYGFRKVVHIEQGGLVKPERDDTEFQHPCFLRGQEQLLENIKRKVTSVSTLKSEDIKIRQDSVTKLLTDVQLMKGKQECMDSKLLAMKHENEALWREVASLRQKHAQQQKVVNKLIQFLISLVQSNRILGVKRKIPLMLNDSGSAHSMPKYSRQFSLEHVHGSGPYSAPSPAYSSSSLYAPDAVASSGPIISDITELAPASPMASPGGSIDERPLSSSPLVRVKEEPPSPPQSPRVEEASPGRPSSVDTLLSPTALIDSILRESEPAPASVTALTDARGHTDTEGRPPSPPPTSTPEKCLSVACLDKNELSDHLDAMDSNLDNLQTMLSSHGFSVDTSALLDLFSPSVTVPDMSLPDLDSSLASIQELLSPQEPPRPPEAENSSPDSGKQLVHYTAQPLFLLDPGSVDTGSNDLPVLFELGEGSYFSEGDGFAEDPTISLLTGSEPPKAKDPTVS
Sequence of Hypoxia-inducible factor 1-alpha (Homo sapiens) (Q16665 whole entry, looked up): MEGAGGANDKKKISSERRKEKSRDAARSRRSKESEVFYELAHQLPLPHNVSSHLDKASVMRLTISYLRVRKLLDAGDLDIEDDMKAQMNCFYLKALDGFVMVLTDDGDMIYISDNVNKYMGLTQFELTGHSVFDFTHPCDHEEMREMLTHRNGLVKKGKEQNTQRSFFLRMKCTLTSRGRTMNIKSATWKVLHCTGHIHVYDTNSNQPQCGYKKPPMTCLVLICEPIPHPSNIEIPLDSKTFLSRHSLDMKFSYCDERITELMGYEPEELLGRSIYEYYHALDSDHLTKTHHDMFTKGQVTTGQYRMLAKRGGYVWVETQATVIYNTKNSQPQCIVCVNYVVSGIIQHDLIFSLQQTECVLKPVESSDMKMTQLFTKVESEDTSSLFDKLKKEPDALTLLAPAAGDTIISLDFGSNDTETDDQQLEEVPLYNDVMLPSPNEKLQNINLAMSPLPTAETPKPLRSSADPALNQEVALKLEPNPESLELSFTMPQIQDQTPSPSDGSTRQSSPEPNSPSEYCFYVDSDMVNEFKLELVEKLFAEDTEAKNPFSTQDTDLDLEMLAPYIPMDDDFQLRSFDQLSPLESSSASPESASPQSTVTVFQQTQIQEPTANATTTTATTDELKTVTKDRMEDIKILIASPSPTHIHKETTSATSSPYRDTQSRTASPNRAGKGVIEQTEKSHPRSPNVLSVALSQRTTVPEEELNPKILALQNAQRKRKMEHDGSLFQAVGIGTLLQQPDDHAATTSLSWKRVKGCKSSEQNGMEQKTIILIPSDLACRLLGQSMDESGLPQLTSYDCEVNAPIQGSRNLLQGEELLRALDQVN
Sequence of Bile acid receptor (Homo sapiens) (Q96RI1 whole entry, looked up): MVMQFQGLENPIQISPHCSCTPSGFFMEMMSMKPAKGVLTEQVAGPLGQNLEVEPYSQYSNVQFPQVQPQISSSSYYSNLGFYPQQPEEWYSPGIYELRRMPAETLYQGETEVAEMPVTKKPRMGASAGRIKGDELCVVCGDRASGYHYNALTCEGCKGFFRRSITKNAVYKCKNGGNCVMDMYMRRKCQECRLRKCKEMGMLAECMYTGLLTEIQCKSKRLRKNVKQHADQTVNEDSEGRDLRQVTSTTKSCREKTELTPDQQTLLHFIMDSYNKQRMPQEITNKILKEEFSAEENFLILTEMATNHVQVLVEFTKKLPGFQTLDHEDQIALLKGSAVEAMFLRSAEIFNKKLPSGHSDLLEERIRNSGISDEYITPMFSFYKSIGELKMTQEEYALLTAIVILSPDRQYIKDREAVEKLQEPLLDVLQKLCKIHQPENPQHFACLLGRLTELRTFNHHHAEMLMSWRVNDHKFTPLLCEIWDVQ
Sequence of Paired box protein Pax-6 (Homo sapiens) (P26367 whole entry, looked up): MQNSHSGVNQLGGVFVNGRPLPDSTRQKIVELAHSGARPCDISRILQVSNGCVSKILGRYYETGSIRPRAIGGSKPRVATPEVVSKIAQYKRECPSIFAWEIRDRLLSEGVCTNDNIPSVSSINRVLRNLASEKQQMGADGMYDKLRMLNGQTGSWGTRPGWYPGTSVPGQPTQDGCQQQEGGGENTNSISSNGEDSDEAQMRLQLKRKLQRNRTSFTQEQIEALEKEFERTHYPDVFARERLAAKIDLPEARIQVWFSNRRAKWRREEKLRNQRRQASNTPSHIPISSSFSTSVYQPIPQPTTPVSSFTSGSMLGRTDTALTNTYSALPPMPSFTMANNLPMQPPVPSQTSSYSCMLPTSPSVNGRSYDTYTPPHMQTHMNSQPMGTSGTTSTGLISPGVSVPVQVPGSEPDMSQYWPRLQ
Sequence of Hepatocyte nuclear factor 6 (Homo sapiens) (Q9UBC0 whole entry, looked up): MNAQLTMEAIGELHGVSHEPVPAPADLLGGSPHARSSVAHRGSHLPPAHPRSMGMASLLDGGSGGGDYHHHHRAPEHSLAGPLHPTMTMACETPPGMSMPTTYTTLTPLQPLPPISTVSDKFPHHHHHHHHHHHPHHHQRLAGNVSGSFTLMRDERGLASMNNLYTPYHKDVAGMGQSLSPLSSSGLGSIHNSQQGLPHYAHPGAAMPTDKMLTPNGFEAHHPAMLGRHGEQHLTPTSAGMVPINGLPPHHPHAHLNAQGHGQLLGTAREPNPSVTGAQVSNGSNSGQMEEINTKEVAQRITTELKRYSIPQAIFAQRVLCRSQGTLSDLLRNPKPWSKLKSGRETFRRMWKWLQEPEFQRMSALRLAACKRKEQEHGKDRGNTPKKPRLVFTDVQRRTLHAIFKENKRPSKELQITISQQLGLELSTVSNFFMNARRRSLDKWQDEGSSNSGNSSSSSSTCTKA
Sequence of Hepatocyte nuclear factor 3-beta (Homo sapiens) (Q9Y261 whole entry, looked up): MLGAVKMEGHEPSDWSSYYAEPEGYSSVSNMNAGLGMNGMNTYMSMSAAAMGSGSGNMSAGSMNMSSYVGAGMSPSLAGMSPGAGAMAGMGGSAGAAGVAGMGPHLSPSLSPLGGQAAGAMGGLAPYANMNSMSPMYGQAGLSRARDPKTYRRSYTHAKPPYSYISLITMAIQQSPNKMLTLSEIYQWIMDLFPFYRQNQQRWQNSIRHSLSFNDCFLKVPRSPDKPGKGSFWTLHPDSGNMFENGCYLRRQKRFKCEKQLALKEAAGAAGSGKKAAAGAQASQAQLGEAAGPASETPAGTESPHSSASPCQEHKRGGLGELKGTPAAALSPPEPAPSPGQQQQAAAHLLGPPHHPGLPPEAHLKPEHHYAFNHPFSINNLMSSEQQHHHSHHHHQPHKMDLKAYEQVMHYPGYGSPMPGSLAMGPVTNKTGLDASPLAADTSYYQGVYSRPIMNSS

For `N#CS`, the call in experiment [1], in [2], in [3], in [4], in experiment [5] and in [6] was inactive. Further, the molecule was classed as inactive in experiment [7], in experiment [8], in experiment [9], in experiment [10], in [11] and in experiment [12]. Also, the molecule was called inactive in experiment [13], in experiment [14], in [15] and in [16].

Regarding `Cc1cc(Cl)ccc1N`, the result in experiment [1], in experiment [2], in experiment [3], in experiment [4], in experiment [5] and in experiment [6] was inactive. For the same molecule, the molecule was classed as inactive in experiment [7], in experiment [8], in experiment [9], in [17], in experiment [10] and in experiment [11]. In addition, the call in experiment [12], in [13], in experiment [14], in experiment [15], in experiment [18] and in [16] was inactive.

Regarding `CCCCOP(=O)(CCCC)OCCCC`, the molecule was called inactive in [1], in experiment [2], in experiment [3], in experiment [4], in experiment [5] and in experiment [6]. In addition, the result in [8], in [19], in experiment [9], in experiment [17], in experiment [10] and in [11] was inactive. In addition, the call in experiment [12], in experiment [13], in experiment [14], in [15], in experiment [18] and in experiment [16] was inactive.

On to `O=C1C[C@@H]2OCC=C3CN4CC[C@]56c7ccccc7N1[C@H]5[C@H]2[C@H]3C[C@H]46`, for which the outcome in experiment [1], in [2], in experiment [3], in experiment [4], in experiment [6] and in experiment [7] was inactive. The call in experiment [8], in experiment [17], in experiment [10], in [11], in experiment [13] and in [14] was inactive. The molecule was classed as inactive in experiment [15], in experiment [18] and in [16].

For the molecule `CC(C)[N+](=O)[O-]`, the molecule was classed as inactive in experiment [1], in experiment [2], in experiment [3], in experiment [4], in [5] and in experiment [6]. Further, the molecule was called inactive in [7], in [8], in [19], in experiment [9], in experiment [10] and in [11]. Further, the call in experiment [12], in experiment [13], in [14], in [15], in [18] and in [16] was inactive.

For the molecule `C#C[C@]1(O)CC[C@H]2[C@@H]3CCC4=CC(=O)CC[C@]4(C)[C@H]3CC[C@@]21C`, the molecule was classed as inactive in experiment [1], in experiment [2], in [3], in experiment [4], in experiment [5] and in experiment [6]. In addition, the molecule was classed as inactive in [7], in experiment [8], in experiment [19], in [9], in experiment [17] and in experiment [10]. In addition, the call in experiment [13], in [14], in experiment [15], in experiment [18] and in [16] was inactive.

A word on the AC50: it is the concentration giving half of the maximal activity seen. For `Nc1ccc(N)cc1`, the call in experiment [1], in experiment [2], in experiment [3], in [4], in experiment [6] and in [7] was inactive. Besides, the molecule was called inactive in experiment [8], in experiment [19], in experiment [10], in experiment [11], in [12] and in experiment [13]. Further, the molecule was called inactive in experiment [15], in experiment [18] and in [16]. For the same molecule, in experiment [12], the AC50 was 100 µM (active).

Turning to `Nc1ncn[nH]1`, the molecule was classed as inactive in experiment [1], in experiment [2], in experiment [3], in experiment [4], in experiment [5] and in experiment [6]. The outcome in experiment [8], in [19], in [9], in experiment [17], in experiment [10] and in [12] was inactive. The molecule was called inactive in [13], in experiment [14], in [15], in experiment [18] and in experiment [16].
